According to PubChem BioAssay (NCATS):
Inconclusive results are not listed. Active and inactive are the calls of the source. Unless noted, calls follow the shape of the dose curve; as a rule, active = well fitted curve in the direction sought with a large enough effect; inconclusive = small, poorly fitted or top-dose-only effect, or another doubt; inactive = no such curve, though single readings can be large; an effect the other way counts as inactive or inconclusive.

Key:
[1] = Cell Viability - Jurkat (AID 426;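 active = dose-dependent loss of cell ATP signal giving a full or clear fitted curve, ranked by lower potency value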; also: potency is read from the fitted curve at half-maximal effect); details: qHTS
Summary of the method: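 Jurkat (clone E6-1, human T-cell leukemia) cells, 5000/well in complete medium, were exposed to compound for 40 hr at 37 °C. Viability was read as intracellular ATP by CellTiter-Glo luminescence; AC50 came from Hill fits of concentration-response data.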

[2] = Cell Viability - Hek293 (AID 427;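 active = compounds whose dose-response curve shows a full or clear partial loss of cell viability, called from curve shape rather than a numeric limit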;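 also: potency is read from the fitted curve at half-maximal effect; cells exposed to compound for 40 hours at 37 °C before reading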); details: qHTS
Summary of the method: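 Luminescent ATP read-out (CellTiter-Glo, 20 min RT) after 40 hr compound exposure at 37 °C in complete medium. Signal normalized to DMSO (basal) and 100 uM tamoxifen (100% inhibition); concentration-response fitted with the standard Hill equation to give AC50.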

[3] = Cell Viability - HepG2 (AID 433; calls by dose curve;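 also: potency is read from the fitted curve at half-maximal effect; potency for ATP loss meaning cytotoxicity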); details: qHTS
Summary of the method: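 Read-out is luciferase-based quantitation of cellular ATP as a measure of viable HepG2 cells after 40 h treatment at 37 °C. Signal decrease is scaled between DMSO-only and 100 uM tamoxifen controls, with AC50 fitted by the Hill equation.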

[4] = Cell Viability - MRC5 (AID 434; calls by dose curve;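 also: potency is read from the fitted curve at half-maximal effect; potency reflects cytotoxicity seen as loss of intracellular ATP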); details: MRC5 lung fibroblast viability, qHTS
Summary of the method: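 MRC5 normal human lung fibroblasts, 1500 cells/well, exposed to compound for 40 hr at 37 C. Cellular ATP was read by CellTiter-Glo luminescence; data normalized to DMSO and 100 uM tamoxifen, with AC50 from Hill fits.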

[5] = biological target: Mitogen-activated protein kinase 10 (Mus musculus) (UniProt Q61831); assay: JNK3 AlphaScreen Assay (AID 530; active = well fitted curve in either direction with a large enough effect, not every such curve was filed as active;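 also: kinase came from lysate of stimulated human HepG2 cells; signal reports phosphorylation of biotinylated GST-cJun 1-79 at Ser73 with 10 µM ATP; % is scaled to controls: 0 for no effect and ±100 for the full control effect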)
Summary of the method: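 qHTS format: compounds tested as titrations against IL-1beta/TNF-alpha-activated HepG2 lysate JNK3 with biotin-GST-cJun substrate and 10 uM ATP at room temperature. Loss of anti-phospho-cJun AlphaScreen signal indicates inhibition.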

[6] = Cell Viability - N2a (AID 540); details: N2a mouse neuroblastoma cell viability; at 92.2 µM (top of the series);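 also: plate controls were DMSO alone for no effect and tamoxifen control for full effect; nearly all actives have a fitted effect of over 45% in size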
Summary of the method: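 Mouse neuroblastoma N2a cells (1500/well) were preincubated 5 hr at 37 °C, then exposed to compounds for 40 hr at 37 °C in complete medium. Viability was read as intracellular ATP by CellTiter-Glo luminescence; AC50 from Hill fits.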

[7] = Cell Viability - NIH 3T3 (AID 541); details: NIH 3T3 cell viability, qHTS; activity change, negative = cytotoxicity: at 92.2 µM (top of the series);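 also: plate controls were DMSO alone for no effect and tamoxifen positive control for full effect; nearly all actives have a fitted effect of over 25% in size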
Summary of the method: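 NIH 3T3 mouse embryo fibroblasts (1000 cells/well) were plated in complete medium and treated with compound for 40 hr at 37 °C. Viability was read as intracellular ATP by CellTiter-Glo luminescence; AC50 values came from Hill-equation fits of concentration-response data.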

[8] = Cell Viability - HUV-EC-C (AID 542); also: % is scaled to controls: 0 for no effect and ±100 for the full control effect; nearly all actives have a fitted effect of over 35% in size
Summary of the method: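 HUV-EC-C normal human vascular endothelial cells, 1000 cells/well, pre-incubated 5 hr at 37 °C, then exposed to compounds for 40 hr at 37 °C in complete medium. Viability measured as intracellular ATP by CellTiter-Glo luminescence; AC50 from Hill fits.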

[9] = Cell Viability - H-4-II-E (AID 543); also: % is scaled to controls: 0 for no effect and ±100 for the full control effect; nearly all actives have a fitted effect of over 35% in size
Summary of the method: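 Rat hepatoma H-4-II-E cells (1500/well) were plated, incubated 5 hr at 37 °C, then exposed to compounds for 40 hr at 37 °C. Cellular ATP was read by CellTiter-Glo luminescence; AC50 came from Hill-equation fits of concentration-response data.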

[10] = Cell Viability - SH-SY5Y (AID 544); details: SH-SY5Y neuroblastoma cell viability; viability change, negative = cytotoxic: at 92.2 µM (top of the series); also: nearly all actives have a fitted effect of over 55% in size
Summary of the method: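 Human neuroblastoma SH-SY5Y cells (1500/well) in complete medium were exposed to compounds for 40 hr at 37 °C; intracellular ATP was then quantified by CellTiter-Glo luminescence after 20 min at room temperature. AC50 came from Hill-equation concentration-response fits.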

[11] = Cell Viability - Renal Proximal Tubule (AID 545); details: renal proximal tubule cells viability; at 91.7 µM (top of the series), primary cells of rat origin unless noted; also: nearly all actives have a fitted effect of over 40% in size
Summary of the method: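 Luminescent ATP signal (CellTiter-Glo) served as the viability read-out after 40 hr compound exposure of freshly isolated rat proximal tubule cells at 37 °C. Concentration-dependent ATP loss was fitted with the Hill equation to give AC50.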

[12] = Cell Viability - Mesenchymal (AID 546);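 also: cells exposed to compound for 40 hours before reading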
Summary of the method: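 Human kidney mesenchymal cells from normal renal glomeruli, 1000 cells/well, rested 5 hr at 37 °C, then treated 40 hr at 37 °C in complete medium. Cellular ATP read by CellTiter-Glo luminescence; AC50 from Hill-equation fits.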

[13] = Cellular Toxicity (caspase-3) HepG2 (AID 654);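 also: cells exposed to compound for 16 hours before reading; 0% = DMSO alone and 100% = caspase signal from 100 µM tamoxifen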
Summary of the method: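 HepG2 cells (1500/well) in complete medium were treated with compounds for 16 hr at 37 °C. Caspase-3/7 activity was then read as luminescence from peptide-aminoluciferin cleavage. AC50 came from Hill fits, normalized to DMSO and 100 uM tamoxifen.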

[14] = Cellular Toxicity (caspase-3) Jurkat (AID 655); details: Jurkat caspase-3 activation, luminescence, DMSO = 0%, tamoxifen = 100%; at 92.2 µM (top of the series);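 also: cells exposed to compound for 16 h at 37 °C before reading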
Summary of the method: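 5000 Jurkat cells/well; compound 16 hr, 37 °C; Caspase-Glo 3/7 added, 20 min RT; luminescence read. Norm: DMSO = 0%, tamoxifen 100 uM = 100%. AC50, Hill model.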

[15] = Cellular Toxicity (caspase-3) HUV-EC-C (AID 656)
Summary of the method: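 qHTS; HUV-EC-C, 1000 cells/well; 5 hr settle, 16 hr cmpd, 37°C; Caspase-Glo 3/7, 20 min RT; luminescence. Norm: DMSO = 0%, tamoxifen 100 uM = 100%. Hill-fit AC50.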

[16] = Cellular Toxicity (caspase-3) SHSY5Y (AID 657)
Summary of the method: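 qHTS, SH-SY5Y, 1500 cells/well, 5 h pre-incubation 37 °C; compound 16 h 37 °C; Caspase-Glo 3/7 1 h RT; luminescence. Norm.: DMSO = 0, 10 uM staurosporine = 100%. Hill fit → AC50.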

[17] = Cellular Toxicity (caspase-3) BJ (AID 658)
Summary of the method: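 BJ human foreskin fibroblasts, 1000 cells/well, treated 16 hours at 37 °C in complete medium; caspase 3/7 activity by Caspase-Glo luminescence after 1 hr at room temperature. Normalized to DMSO and 10 uM staurosporine; AC50 from Hill fits.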

[18] = Cellular Toxicity (caspase-3) MRC-5 (AID 659)
Summary of the method: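 MRC-5 human normal lung fibroblasts, 1500 cells/well, treated 16 h at 37 °C in complete medium. Caspase 3/7 measured by Caspase-Glo luminescence after 1 h at room temperature. Normalized to DMSO and 10 uM staurosporine; AC50 from Hill fit.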

[19] = Cellular Toxicity (caspase-3) SK-N-SH (AID 661)
Summary of the method: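 SK-N-SH human neuroblastoma cells (1500/well) were treated with compounds for 16 hr at 37 °C in complete medium; caspase 3/7 activity was read by Caspase-Glo luminescence. AC50 came from Hill fits of data normalized to DMSO and 10 uM staurosporine.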

[20] = Cellular Toxicity (caspase-3) H-4-II-E (AID 663);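 also: cells exposed to compound for 16 hr before readout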
Summary of the method: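 Rat hepatoma H-4-II-E cells (1500/well) plated 5 hr, then exposed to compound titrations for 16 hr at 37 °C. Caspase-Glo 3/7 luminescence read after 20 min at RT; data normalized to DMSO and 100 uM tamoxifen, AC50 from Hill fits.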

[21] = Cellular Toxicity (caspase-3) Hek293 (AID 664);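 also: cells exposed to compound for 16 h at 37 °C before readout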
Summary of the method: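 HEK293 cells were exposed to compounds in complete medium for 16 hr at 37 °C, then caspase-3/7 activity was read by Caspase-Glo 3/7 luminescence after 20 min at room temperature. Data normalized to DMSO and 100 uM tamoxifen; AC50 from Hill fits.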

[22] = Cellular Toxicity (caspase-3) N2a (AID 665); details: N2a cells, luminescence, normalized: DMSO 0%, 10 µM staurosporine 100%; at 92.2 µM (top of the series);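 also: compound exposure lasted 16 h at 37 °C before readout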
Summary of the method: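 Mouse N2a neuroblastoma cells (1500/well) were treated with compounds for 16 h at 37 °C, then caspase-3/7 activity was read by Caspase-Glo luminescence after 1 h at room temperature. Data were normalized to DMSO and 10 uM staurosporine; AC50 from Hill fits.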

CC(Cl)Cl
inactive: Potency [1] > 92 µM | Potency [2] > 92 µM | Potency [3] > 92 µM | Potency [4] > 92 µM | outcome [5] | activity change, negative = cytotoxicity [6] -11.1% | activity change, negative = cytotoxicity [7] -15.4% | Potency [8] | Potency [9] | Potency [10] | activity change, negative = cytotoxicity [11] -11.4% | outcome [12] | outcome [13] | caspase-3 activation [14] 1.86% | outcome [15] | outcome [16] | outcome [17] | outcome [18] | outcome [19] | outcome [20] | outcome [21] | caspase-3 activation [22] -4.66%
